N-glyco inh: N-linked glycosylation inhibition | hit rate 0.23% among 360,000 | D54 ERlucT glycosylation luciferase reporter, 24 h; percent of 100 nM tunicamycin response | AID 588692 | reporter increase, % at 12.5 µM;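 active = mean luciferase reporter signal, scaled so untreated is 0 and the glycosylation-blocking control 100, at or above a set limit in every replicate; inconclusive = mean reaches the limit but not every replicate does; inactive = mean below the limit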;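 also: luciferase carries N-glycosylation sites so blocking glycosylation raises the light; 0% = median of neutral control wells and 100% = median of 100 nM tunicamycin wells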
aDG glyco up: alpha-DG glycosylation activation; activation, % at 10 µM; hit rate 0.22% among 360,000; Pro5-aDG cells, alpha-DG glycosylation AlphaScreen (IIH6); 0% Pro5, 100% B10-LARGE cell signal;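 active = activation of at least 8% versus controls, or a plate z-score of at least 8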;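 also: Pro5 are CHO cells carrying HIG-tagged alpha-DG that lacks glycosylation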
ARNT TACC3 PPI: ARNT/TACC3 interaction disruption; Q9Y6A5; AlphaScreen His-ARNT PAS-B/GST-TACC3 binding, luminescence; TACC3 fragment carries E629A point mutation; hit rate 0.66% among 390,000; inhibition, % at 9.99 µM;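 active = mean inhibition of replicates at least 50% and at least half of replicates each reaching 50%; inconclusive = half or more replicates reach 50% but mean below 50%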;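 also: 0% = complete ARNT plus TACC3 wells and 100% = ARNT alone without TACC3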
Cardio protect: protects H9c2 cardiomyocytes from peroxide injury; AID 588492; protection from H2O2 cell death, % at 20 µM; H2O2 injury protection, ATPLite, 2 h; hit rate 0.63% among 360,000;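 active = compounds giving at least 50% protection of heart cells from peroxide-induced death in the single-dose screen, raw or plate-pattern-corrected value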;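 also: 0% = DMSO wells with peroxide and 100% = DMSO wells without peroxide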
Vif inh: blocks HIV Vif function; hit rate 0.35% among 340,000; AID 602346; inhibition, % at 7.49 µM; HEK293T cells, Vif self-association by quenched fluorescence, imaging, 24 h; in the data active = inhibition above about 50%, passing the limit was not always enough; inconclusive = no clear call, values can overlap the other calls; inactive = below about 31%
* = called active by the depositor; i = inactive; u = inconclusive; x = no result shown. Rows were chosen to be rich in hits. Some 1.7% of all compounds tested hit in one or more screens of this group.

SMILES | N-glyco inh | aDG glyco up | ARNT TACC3 PPI | Cardio protect | Vif inh
Cc1ccc(C2(c3noc(CN(C)CC4CCCCO4)n3)CCCC2)cc1 (stereo not given) | -1 | 0 | -8 | -2 | 3
CCC(=O)Nc1ccc2c(c1)C(=O)N(C)C[C@H](OC)[C@@H](C)CN(C(=O)c1ccccn1)[C@@H](C)CO2 | x | x | -6 | x | x
Cc1ccc(C)c(C(=O)Nc2cc(C)nn2-c2nc(C)cc(C)n2)c1 | 10 | 1 | -5 | 50* | x
O=C(C[C@H]1C=C[C@H](NC(=O)C2CCOCC2)[C@H](CO)O1)Nc1ccc(-c2ccccc2)cc1 | x | x | -5 | x | x
Cc1ccc(CCNC(=O)CCNS(=O)(=O)c2ccc3c(c2)oc(=O)n3C)cc1 | -2 | 0 | -11 | -6 | 3
O=C(N/N=C/c1cc(Br)ccc1O)c1ccccc1Cl | -5 | 0 | x | 56* | -8
COCC1=C([C@H](O)c2ccccc2)[C@H](CO)[C@@H]2C(=O)N(Cc3ccccc3)C(=O)[C@@H]2C1 | x | x | -2 | x | x
COCC(=O)N1C[C@H](C)[C@@H](OC)CN(C)C(=O)c2ccc(NC(=O)Nc3ccccc3)cc2OC[C@H]1C | x | x | 1 | x | x
CC(=O)Nc1ccc(-c2ccnc3c2CC(C(=O)NCc2ccccc2)O3)cc1 (stereo not given) | 16 | 0 | x | -4 | 66*
O=C(c1ccccc1)N1C[C@@H]2[C@H](c3ccccc31)[C@H](CO)N2S(=O)(=O)c1ccccc1 | x | x | 5 | x | x
C[C@@H]1CN([C@H](C)CO)C(=O)c2cccc(NC(=O)Nc3ccc4c(c3)OCO4)c2O[C@@H]1CN(C)C(=O)Nc1ccc2c(c1)OCO2 | x | x | 7 | x | x
CC(=O)N1CCN(c2ccccc2NC(=O)COc2cc(C)ccc2C(C)C)CC1 | -4 | -1 | -2 | 66* | -15
O=C(N/N=C/c1ccccc1F)c1cccc(NC(=O)c2ccccc2Cl)c1 | -2 | 0 | 0 | 14 | -3
c1ccc(-c2nnc(-c3ccccn3)c(-c3ccccn3)n2)nc1 | 2 | 0 | x | -1 | 8
CN1CCN(C(=O)C[C@@H]2C[C@@H]3c4cc(NC(=O)NC5CCCC5)ccc4O[C@@H]3[C@H](CO)O2)CC1 | x | x | -6 | x | x
C=CC1=C(C(=O)O)N2C(=O)[C@@H](NC(=O)/C(=N\O)c3csc(N)n3)[C@H]2SC1 (stereo in doubt) | 0 | 0 | 64* | 2 | 0
COc1cc(-c2nnc(SCC(=O)N3CCOCC3)o2)cc(OC)c1OC | 5 | 0 | -1 | -2 | -2
C[C@@H](NC(=O)c1nc[nH]c1C(=O)OCc1ccccc1)c1ccccc1 | 1 | 0 | -3 | 16 | -12
COc1ccc(N2CCN(CCCNC(=O)C(=O)c3c[nH]c4ccccc34)CC2)cc1 | -6 | 0 | 48* | -1 | -10
CSc1nc2ccc(S(=O)(=O)Nc3c(C)n(C)n(-c4ccccc4)c3=O)cc2s1 | 0 | 0 | -8 | 106* | 2
O=C(CSc1nc2ccccc2c(=O)[nH]1)c1ccc(O)c(O)c1 | -1 | 0 | 10 | 58* | x
COc1ccc(-c2cc(C)no2)cc1S(=O)(=O)Nc1ccccc1 | 45* | 0 | -5 | -3 | 5
CCN(C(=O)COc1ccc(C)cc1OC)c1cccc2ccccc12 | -1 | 0 | -6 | -4 | 57*
Cc1ccc2c(c1)C(=O)N1[C@H]3c4ccccc4OC[C@@H]3[C@H](c3ccccc3)[C@]1(C)C(=O)N2 | 31* | 0 | 2 | -8 | -1
COCCNCC(=O)Nc1nc(C)cs1 | -1 | 0 | 2 | 1 | 59*
SMILES | N-glyco inh | aDG glyco up | ARNT TACC3 PPI | Cardio protect | Vif inh
O=C(CCc1nc2ccccc2c(=O)[nH]1)N1CCN(c2ccc(F)cc2)CC1 | 0 | 0 | 1 | 72* | 30
C[C@@H]1CN([C@H](C)CO)C(=O)c2cc(-c3cncnc3)cnc2O[C@@H]1CN(C)C(=O)Cc1cccnc1 | x | x | -3 | x | x
COC(=O)C[C@H]1C[C@@H]2c3cc(N(C)C)ccc3O[C@@H]2[C@@H](CO)O1 | x | x | 45* | x | x
O=C(COC(=O)Cn1[nH]c(=O)c2ccccc2c1=O)NNC(=O)c1ccccc1 | -1 | 0 | -4 | 93* | 33
O=C(OCC(=O)N1CCN(C(=O)c2ccco2)CC1)c1cc(-c2ccco2)nc2ccccc12 | -3 | 0 | x | 49* | -4
C[C@H](CO)N1C[C@H](C)[C@H](CN(C)C(=O)Nc2ccccc2)Oc2c(NC(=O)C3CCCCC3)cccc2C1=O | x | x | -2 | x | x
CC(=O)Nc1ccc(-c2ccnc3c2CC(C(=O)NCCc2ccccc2)O3)cc1 (stereo not given) | -3 | 0 | x | 8 | -4
COCC#Cc1cnc2c(c1)C(=O)N([C@H](C)CO)C[C@@H](C)[C@H](CN(C)C(=O)Nc1ccc(OC)cc1)O2 | x | x | -1 | x | x
CO[C@@H]1CN(C)C(=O)c2cc(NS(=O)(=O)c3cccc(C)c3)ccc2OC[C@@H](C)NC[C@@H]1C | x | x | -2 | x | x
CCNc1nc(NCC)nc(C(=O)NN)n1 | 2 | 0 | 75* | 3 | 12
O=C(NCC[C@@H]1CC[C@H](NC(=O)c2ccncc2)[C@H](CO)O1)Nc1ccc(Cl)cc1 | x | x | -10 | x | x
COc1ccc(C2=Nn3c(nnc3-c3ccco3)SC2)cc1 | 25* | 0 | 35 | 18 | 5
COc1ccc(-c2noc(CCC(=O)NCc3cccnc3)n2)cc1 | -1 | 0 | 8 | -1 | -3
Cn1c(=O)n(C)c2cc(NS(=O)(=O)c3ccc4c(c3)CCCC4)ccc21 | 37* | 3 | 3 | -14 | -8
Cc1ccc(C)c(OCC(O)CN2CCN(CCN3C(=O)c4cccc5cccc(c45)C3=O)CC2)c1 (stereo not given) | 57* | 1 | 4 | 3 | -2
Cc1cc(NC(=O)CSc2nc3c([nH]c4ccccc43)c(=O)n2-c2cccc(C(F)(F)F)c2)no1 | -5 | 0 | -9 | 12 | 51*
O=C(NC(=S)Nc1ccc(NC(=O)c2ccccc2)cc1)c1ccc(F)cc1 | -1 | 0 | -4 | 2 | 51*
OCCN1CCN(c2nc(-c3ccccc3)nc3c2oc2ccccc23)CC1 | 14 | 0 | -5 | 12 | 66*
O=C(C[C@@H]1C[C@H]2c3cc(NC(=O)Nc4ccc(C(F)(F)F)cc4)ccc3O[C@H]2[C@@H](CO)O1)NCc1ccc(Cl)cc1 | x | x | -5 | x | x
CCOc1ccc(C(=O)N2CCN(c3ccccn3)CC2)cc1 | -1 | 0 | -4 | -1 | 8
CC(C)CC(NC(=O)c1ccc(Cl)cc1)C(=O)OCC(=O)c1ccc2c(c1)NC(=O)CO2 (stereo not given) | 60* | -1 | -12 | -15 | 11
O=C(N/N=C/c1ccccn1)c1cc(C2CC2)[nH]n1 | -2 | 0 | 48* | -5 | 45
O=C(COC(=O)c1cc(Cl)ccc1[N+](=O)[O-])NC1CC1 | -1 | 0 | 2 | -2 | 56*

High-throughput results from PubChem BioAssay.
